Measured values as given in PubChem BioAssay AID779 (Sanford-Burnham Center for Chemical Genomics, 2007).
Values without a mark were called inactive. How the calls were made is not given here.

Experiment: PLAP enzyme activity inhibition – biochemical, colorimetric, counter-screen, dose response (AID 779)
Details: colorimetric OD read-out

Question: For `CCCCCn1nc(-c2ccccc2)c2nc3ccccc3nc21`, which IC50 is on record?
Answer: > 50 µM

Question: With `O=C1CCCC2=C1C(c1ccco1)Nc1ccc3ccccc3c12` (stereo unspecified) as the compound, how does the IC50 read?
Answer: > 50 µM

Question: For `COc1ccc2sc3ccccc3c(=O)c2c1OC`, which IC50 is on record?
Answer: > 50 µM

Question: Which IC50 does the source give for `CCN(CCNC(=O)C1CCCN(S(=O)(=O)CC)C1)c1ccccc1` (stereo unspecified) here?
Answer: > 50 µM

Question: For `COc1cc(/C=C2\SC(=S)N(Nc3ccccc3)C2=O)cc(OC)c1OC`, which IC50 is on record?
Answer: > 50 µM

Question: For `CC(C(=O)O)N1C(=O)/C(=C/C=C/c2ccco2)SC1=S` (stereo unspecified), which IC50 is on record?
Answer: > 50 µM

Question: Which IC50 does the source give for `CC(C)(C)C(=O)c1sc2nc(-c3cccs3)cc(C(F)(F)F)c2c1N` here?
Answer: > 50 µM

Question: With `CCN1/C(=C/c2ccc3cccc(C)c3[n+]2CC)Sc2ccccc21` as the compound, how does the IC50 read?
Answer: > 50 µM

Question: With `CCOC(=O)c1cc(-c2ccc(/C=C3/C(=O)NC(=O)C(C#N)=C3C)o2)ccc1Cl` as the compound, how does the IC50 read?
Answer: > 50 µM

Question: With `COc1ccc(/C=c2\sc3nc(-c4ccccc4)c(-c4ccccc4)n3c2=O)cc1OC` as the compound, how does the IC50 read?
Answer: > 50 µM

Question: With `COc1cc(/C=C2\SC(=S)N(Nc3ncc(C(F)(F)F)cc3Cl)C2=O)cc(OC)c1OC` as the compound, how does the IC50 read?
Answer: > 50 µM

Question: For `C=CCn1c(SCC(=O)Nc2ncc(Cc3cc(C(F)(F)F)ccc3Cl)s2)nnc1-c1ccncc1`, which IC50 is on record?
Answer: > 50 µM

Question: For `Cc1ccc2cc(C=C(C#N)C#N)c(N3CCCCC3)nc2c1`, which IC50 is on record?
Answer: > 50 µM

Question: Which IC50 does the source give for `Cc1cc(C)c2nc(N3CCCN(C(=O)c4ccco4)CC3)c(C#N)cc2c1` here?
Answer: > 50 µM

Question: With `COc1ccccc1N1CSC2=C(C#N)C(c3ccc(SC)cc3)CC(=O)N2C1` (stereo unspecified) as the compound, how does the IC50 read?
Answer: > 50 µM

Question: Which IC50 does the source give for `Fc1ccc(-c2cc3nc4c(c(N5CCOCC5)n3n2)CCCC4)cc1` here?
Answer: > 50 µM

Question: With `COc1cc(C(Nc2ccccn2)c2ccc3ccc(C)nc3c2O)cc(OC)c1O` (stereo unspecified) as the compound, how does the IC50 read?
Answer: > 50 µM

Question: Which IC50 does the source give for `Cc1nc(C)c(C(=O)Nc2nc3c(C)cccc3s2)o1` here?
Answer: > 50 µM

Question: Which IC50 does the source give for `CN(C)c1ccc(/C=C/C=C2/SC(=S)N(c3ccccc3)C2=O)cc1` here?
Answer: > 50 µM

Question: For `CCNc1ccc(Br)cc(C(=O)/C=C/c2ccc3c(c2)OCO3)c1=O`, which IC50 is on record?
Answer: > 50 µM

Question: For `COc1ccc(N(C(=O)c2ccco2)S(=O)(=O)c2cc(Cl)c(Cl)cc2Cl)cc1`, which IC50 is on record?
Answer: > 50 µM

Question: With `Cc1ccc(C)c(N(CC(=O)N/N=C/c2ccc(-c3ccc([N+](=O)[O-])cc3)o2)S(=O)(=O)c2ccccc2)c1` as the compound, how does the IC50 read?
Answer: > 50 µM

Question: With `Cc1ccc(C2=N/C(=C\c3cccs3)C(=O)N2Nc2ccccc2)cc1` as the compound, how does the IC50 read?
Answer: > 50 µM

Question: With `CCCSC1=N/C(=C\C=C\c2ccco2)C(=O)S1` as the compound, how does the IC50 read?
Answer: > 50 µM

Question: For `COC(=O)CSc1nc(-c2ccccc2)cc(-c2ccco2)c1C#N`, which IC50 is on record?
Answer: > 50 µM

Question: For `CCSc1nnc(NC(=O)C(C(F)(F)F)C(F)(F)F)s1`, which IC50 is on record?
Answer: > 50 µM

Question: For `Cc1cc2cc(CNC(=O)c3ccc(S(=O)(=O)N4CCCCC4)cc3)ccc2n1C`, which IC50 is on record?
Answer: > 50 µM

Question: Which IC50 does the source give for `CCCCCCOC(=O)C(C#N)c1nc2ccccc2nc1N1CCN(CC)CC1` (stereo unspecified) here?
Answer: > 50 µM

Question: For `O=C(NCc1ccccc1)c1ccc2nc(-c3ccco3)c(-c3ccco3)nc2c1`, which IC50 is on record?
Answer: > 50 µM

Question: With `O=C(CCN1C(=O)/C(=C/C=C/c2ccccc2)SC1=S)Nc1nccs1` as the compound, how does the IC50 read?
Answer: > 50 µM

Question: Which IC50 does the source give for `Cc1cc(C)n(CNc2nc(C(F)(F)F)cs2)n1` here?
Answer: > 50 µM
